PGC1a acetyl inh: inhibitors of PGC1a acetylation signal, primary screen, cell-based, U2OS, AlphaScreen, inhibitor mode; AlphaScreen anti-acetyl-lysine; with virally co-expressed GCN5 acetyltransferase; inhibition, % at 15.6 µM; hit rate 0.17% among 350,000; AID 651687, 2012;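 active = every replicate shows inhibition of at least 40%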;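 note: 0% = neutral control wells and 100% = positive control wells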
LGR2 antag: inhibitors of bursicon-induced LGR2 CRE-luciferase signal, primary screen, cell-based, HEK293, CRE-luciferase reporter, bursicon stimulation. bursicon-stimulated, 4 h. Drosophila bursicon receptor LGR2 (rickets). AID 720647, 2013. hit rate 0.35% among 380,000. inhibition, % at 9.99 µM;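 active = drop in luminescence signal, shown as inhibition above about 50% in the replicate tests, limit read from the data, passing the limit was not always enough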;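 note: agonist challenge used bursicon conditioned medium at about half maximal strength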
EWS-Fli block: EWS/Fli-driven NR0B1 reporter inhibitors, primary screen, A673 cells, NR0B1 luciferase, luminescence, MLPCN library; AID 651661, 2012; inhibition, % at 12.6 µM; viability-normalised; hit rate 0.67% among 350,000;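 active = mean inhibition of at least 50% after viability correction, with every replicate also passing that limit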;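 note: firefly luciferase signal divided by Alamar Blue viability fluorescence both relative to DMSO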
Ecoli rRNA inh: reduced GFP signal of wild-type E. coli, primary screen, bacterial rRNA inhibitor project, GFP/RFP fluorescence, OD600, single point; E. coli WT GFP vs humanized-ribosome RFP mutants, 24 h; active compounds read low; DMSO median 0, no signal -100; GFP signal change (wild-type ribosome), % (concentration not given with the values); hit rate 1.6% among 350,000; AID 720706, 2013;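 active = significant combined selectivity score with lowered wild-type GFP, culture density cut under 30%, mutant RFP and density less affected; inactive = any of these conditions unmet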
PAX8 inh HTS: inhibitors of PAX8-driven TPO luciferase reporter, primary screen, RMG-I cells, single concentration. SteadyGlo, 24 h. inhibition, % at 12.6 µM. hit rate 1.2% among 360,000;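 active = mean replicate inhibition at least 60% with every replicate also reaching 60%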;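 note: luciferase light reporting Pax8 driven TPO promoter activity; plate controls were median of neutral control wells for no effect and mitoxantrone controls for full effect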
SIRT5 block: SIRT5 desuccinylase inhibitors, primary screen, biochemical, fluorescence imaging, single point, set 5; NAD-dependent protein deacylase sirtuin-5, mitochondrial (Homo sapiens), Q9NXA8; Purified SirT5, succinyl-peptide AMC, trypsin-coupled fluorescence; inhibition, % at 15 µM; hit rate 1.1% among 330,000; AID 652115, 2013; in the data active = inhibition above about 15%
Target sequence (Q9NXA8 whole entry, looked up): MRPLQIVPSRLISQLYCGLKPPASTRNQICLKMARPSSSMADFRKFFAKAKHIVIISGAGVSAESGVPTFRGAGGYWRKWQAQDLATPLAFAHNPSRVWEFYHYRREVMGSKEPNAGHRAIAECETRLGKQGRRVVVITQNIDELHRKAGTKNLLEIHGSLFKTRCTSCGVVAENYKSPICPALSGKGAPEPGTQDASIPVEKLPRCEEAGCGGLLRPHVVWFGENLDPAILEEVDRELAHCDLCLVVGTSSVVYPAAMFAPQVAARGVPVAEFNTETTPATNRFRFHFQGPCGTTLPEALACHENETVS
The depositor's hits bear a star; · = not tested or not shown; ! = not active in a repeat. Hits are enriched below; roughly 3.4% of the tested compounds scored in any of these assays.

SMILES	PGC1a acetyl inh	LGR2 antag	EWS-Fli block	Ecoli rRNA inh	PAX8 inh HTS	SIRT5 block
COc1ccc(S(=O)(=O)Nc2ccc3c(c2)C(=O)N([C@H](C)CO)C[C@@H](C)[C@H](CN(C)S(=O)(=O)c2ccccc2)OCCCC[C@H](C)O3)cc1	-6	12	19	-3	51	25*
N/C(=N\OC(=O)c1cc(Cl)ccc1Cl)c1cccnc1	-13	-33	·	·	·	·
Cc1ccc(S(=O)(=O)N[C@@H]2CC[C@H](CCn3cc(C4CC4)nn3)O[C@H]2CO)cc1	0	-11	3	0	3	6
COc1ccc(C(=O)NCc2cc(C)nc3ccccc23)cc1	·	38	53*	4	37	1
CN1C(=O)c2cc(NC(=O)C3CCC3)ccc2OC[C@H]2O[C@H](CC(=O)NCc3ccccc3F)CC[C@@H]21	·	0	-2	2	-13	-7
N#Cc1ccc(C(=O)N2CCC3CC2c2cc(N4CCCCC4)ccc23)cc1 (centres undefined)	0	3	4	-33*	2	-4
CC(C)(C)c1nnc(NC(=O)CCS(=O)(=O)Cc2ccccc2)s1	-22	3	-6	5	84*	-2
Cc1ccc(NC(=O)CN(C)CC(=O)Nc2ccccc2Oc2ccccc2)cc1	-9	6	11	-35*	13	·
Cc1c(C(=O)O)cccc1-n1c(C)cc(/C=N/Nc2ccc([N+](=O)[O-])cn2)c1C	-1	19	-17	16	-17	16*
N#C/C(=C\c1ccc([N+](=O)[O-])o1)c1nc2ccccc2[nH]1	·	12	59*	-11	32	-2
Cc1ccccc1NC(=O)Nc1nnc([C@@H]2C[C@H](O)[C@@H](CO)O2)s1	·	-7	-13	7	-12	-1
COc1ccc(N2C(=O)CC(Sc3nnc(-c4ccccc4)o3)C2=O)cc1 (centres undefined)	-15	·	·	·	107*	·
CC(=O)Nc1ccc(S(=O)(=O)N(Cc2cccnc2)Cc2cc3ccccc3[nH]c2=O)cc1	·	-6	·	-6	71*	-1
O=C(NCC1CC1)C1Cc2c(-c3ccc(Cl)cc3)ccnc2O1 (centres undefined)	·	2	-1	-4	8	-1
COCCNC(=O)c1cc2c(-c3ccc(Cl)cc3)nn(C)c2s1	-15	-27	9	-27*	9	·
Cn1nnnc1Sc1ncnc2scc(-c3cc4ccccc4o3)c12	-106	106*	12	-28	90*	0
Cc1c(C(=O)N2CC3(CC(c4cccc(NC(=O)CC(c5ccccc5)c5ccccc5)c4)=NO3)C[C@@H]2C(N)=O)cc([N+](=O)[O-])cc1[N+](=O)[O-] (some centres undefined)	·	11	6	6	65*	-3
COc1ccc(CC(=O)Nc2cccc(-c3ccc4nnc(C)n4n3)c2)cc1	-17	-6	15	-25	-13	-6
CCOc1c(Br)cc(Br)cc1/C=C1\SC(N)=NC1=O	·	5	5	-3	-6	15*
O=C(C[C@H]1CC[C@@H]2[C@H](COC[C@H](O)CN2Cc2ccncc2)O1)NCc1ccccc1Cl	2	7	·	1	·	-2
C[C@H]1CN([C@@H](C)CO)C(=O)c2cc(C#Cc3ccncc3)cnc2O[C@@H]1CN(C)CC1CCCCC1	-7	-1	0	1	·	7
COc1cc(C2c3cc4c(cc3OC(N3CCCCC3)C2C)OCO4)cc(OC)c1O (centres undefined)	2	-7	9	0	5	·
COc1ccccc1NC(=O)Nc1ccc2c(c1)C(=O)N(C)C[C@H](OC)[C@@H](C)CN(C)[C@@H](C)CO2	6	-3	5	1	-10	6
C[C@H]1CN([C@@H](C)CO)C(=O)c2cc(-c3cccc(C#N)c3)cnc2O[C@H]1CN(C)C(=O)c1cnccn1	4	4	-21	4	-9	-3
CC(C)[C@@H]1C(=O)N[C@H](c2ccc3c(c2)OCO3)CC=CC[C@@H](C)Oc2ccccc2C(=O)N1C (mixture of isomers)	·	·	·	-19	·	·
SMILES	PGC1a acetyl inh	LGR2 antag	EWS-Fli block	Ecoli rRNA inh	PAX8 inh HTS	SIRT5 block
O=C(Nc1cc(F)ccc1F)N1CCCCN2[C@H](CO)[C@H](c3ccc(-c4ccncc4)cc3)[C@@H]2C1	-4	-3	3	-1	-20	-5
Cc1ccc(S(=O)(=O)Nc2ccc3c(c2)C(=O)N([C@H](C)CO)C[C@@H](C)[C@@H](CN(C)S(=O)(=O)c2ccccc2)OCCCC[C@@H](C)O3)cc1	-31	2	·	1	26	21*
O=C(N/N=C/c1ccccn1)c1cccs1	·	-7	-2	-24*	-36	-1
Cc1cc(C)nc(/N=C(\N)Nc2cccc(OCc3ccccc3)c2)n1	-6	34	53*	-30	36	-5
COc1cc(/C=C/c2cccc[n+]2C)ccc1OCC(=O)Nc1ccccc1C	·	-9	1	9	6	1
C[C@@H]1CN([C@H](C)CO)C(=O)Cc2cc(NS(=O)(=O)c3ccc(F)cc3)ccc2O[C@H]1CN(C)CC1CCCCC1	-5	-15	12	-59	·	23*
Cc1ccccc1S(=O)(=O)N1C[C@@H](O)COC[C@H]2O[C@@H](CC(=O)N3CCC(Cc4ccccc4)CC3)CC[C@@H]21	3	-9	12	-9	12	4
CC(C)C#Cc1ccc2c(c1)O[C@@H](CN(C)Cc1ccncc1)[C@H](C)CN([C@@H](C)CO)S2(=O)=O	15	-17	32	-26	8	·
CC(OC(=O)c1ccc(Cl)c(S(=O)(=O)Nc2ccc(F)cc2)c1)C(=O)NC(N)=O (centres undefined)	-2	-8	-4	-26*	14	-4
c1ccc2nc(N3CCCC3)c(N3CCCC3)nc2c1	21	·	·	·	·	·
Cc1ccc(OCCSc2nc3ccccc3n2CC(=O)O)cc1	17	-4	-2	-3	34	16*
CO[C@@H]1CN(C)C(=O)c2ccc(NC(=O)c3ccccc3)cc2OC[C@@H](C)N(C(=O)C2CC2)C[C@H]1C	-13	6	-12	-1	·	3
O=c1[nH]c(/C=C/c2ccccc2Cl)c([N+](=O)[O-])c(=O)[nH]1	10	5	16	-24	6	3
CCC(=O)Nc1ccc2c(c1)OC[C@H](C)N(Cc1cccnc1)C[C@H](C)[C@@H](OC)CN(C)C2=O	-3	14	-2	2	·	1
CCC(C)NC(=O)/C=C/c1cccs1 (centres undefined)	·	·	-4	5	23	17*
CCOc1ccc(NC(=S)NCc2ccco2)cc1	3	-40	-16	-19*	-18	17*
C/C=C/c1ccc([C@H]2[C@@H](CO)N(CC3CCCC3)[C@H]2CNC(C)=O)cc1	·	1	-5	2	·	2
